Source: PubChem (National Center for Advancing Translational Sciences (NCATS))
The full list was thinned out, with hits kept by preference.
Cycloheximide cs: Cycloheximide Counterscreen for Small Molecule Inhibitors of Shiga Toxin; cell reporter, cycloheximide protein synthesis inhibition counterscreen; max response, %; hit rate 12% among 300,000; AID 2314, 2010; in the data active means max response mostly above about 13%, no sharp cut-off; inactive means mostly below about 14%; further: read at 38.3 µM for the half of the compounds with a filed dose; 0% is about no effect
NS1 function inh: qHTS Assay for Inhibitors of Influenza NS1 Protein Function; hit rate 0.4% among 270,000; Potency, µM (titrated, usually from 46.1 µM), for inactives: at the top dose activity, positive = more growth; calls by dose curve; further: potency means the concentration at half of the fitted maximal effect; actives are rising curves; nearly all actives have a fitted effect of over 50% in size
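Growth recovery, yeast-based: influenza A NS1 expressed in S. cerevisiae causes slow growth, and suppressors are detected by OD600. The parent strain without NS1 is used as positive control.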
Shiga toxin inh: A qHTS for Small Molecule Inhibitors of Shiga Toxin | Vero cells, Shiga toxin protein synthesis inhibition reporter | inhibition, % at 38.7 µM | hit rate 9.2% among 290,000; in the data active means inhibition mostly above about 28%, no sharp cut-off; inactive means mostly below about 43%; further: 0% is about no effect
AmpC no deterg: qHTS Inhibitors of AmpC Beta-Lactamase (assay without detergent). hit rate 0.52% among 330,000. AmpC nitrocefin hydrolysis, absorbance 480 nm, 0.0001% Triton. Potency, µM (highest dose often 57.1 µM), without a hit: at the highest dose activity change, negative = inhibition, actives largely listed as inhibitors. AID 485341, 2010;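 further: potency means the concentration at half of the fitted maximal effect; plate controls were no compound for no effect and no enzyme for full effect; nearly all actives have a fitted effect of over 20% in size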
Target sequence (P00811 whole entry, looked up): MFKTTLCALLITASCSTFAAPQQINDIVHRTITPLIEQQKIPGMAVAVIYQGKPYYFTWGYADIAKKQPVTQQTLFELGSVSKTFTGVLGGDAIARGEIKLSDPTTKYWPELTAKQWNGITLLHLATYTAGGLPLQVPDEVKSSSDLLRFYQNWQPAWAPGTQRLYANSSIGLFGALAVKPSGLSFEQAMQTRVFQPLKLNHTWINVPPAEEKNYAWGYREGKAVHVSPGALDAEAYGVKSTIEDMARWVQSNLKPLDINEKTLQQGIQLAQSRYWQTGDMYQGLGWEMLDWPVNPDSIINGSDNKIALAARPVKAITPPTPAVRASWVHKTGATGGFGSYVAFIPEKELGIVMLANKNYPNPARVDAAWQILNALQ
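20 mM phosphate pH 7.0 + 0.01% (detergent screen) or 0.0001% Triton X-100; 5.3 nM AmpC reagent; cpd preinc 15 min RT; nitrocefin (800 uM stock) to start; A480 q20 s × 4 min; Activity was normalised to no-enzyme and no-compound control wells.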
AmpC inh detg: qHTS Inhibitors of AmpC Beta-Lactamase (assay with detergent); P00811; AID 485294, 2010; Potency, µM (titrated, usually from 114 µM), without a hit: at the highest dose activity change, negative = inhibition, usual class: inhibitors; AmpC hydrolysis of nitrocefin, absorbance 480 nm, 0.01% Triton; hit rate 0.041% among 370,000;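 further: potency means the concentration at half of the fitted maximal effect; 0% = no-compound wells and -100% = no-enzyme wells; nearly all actives have a fitted effect of over 25% in size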
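AmpC (5.3 nM in the dispensed reagent) in 20 mM phosphate pH 7.0 with 0.01% (detergent screen) or 0.0001% Triton X-100 was preincubated with compounds for 15 min at room temperature. Nitrocefin was then added from an 800 uM solution, and hydrolysis was followed at 480 nm.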
Starred values were filed as active, the others as inactive. Unless noted, the call rests on the fitted dose curve; in most records, active means well fitted curve in the direction sought with a large enough effect; inconclusive means small, poorly fitted or top-dose-only effect, or another doubt; inactive means no such curve, though single readings can be large; an effect the other way counts as inactive or inconclusive.

`Cc1nc(-c2cccc(Cl)c2)n[nH]1` gave Cycloheximide cs 23.0*, NS1 function inh -0.4%, Shiga toxin inh 104.4*, AmpC no deterg -12.7% and AmpC inh detg -3.4%.
Cc1cccc(CCNC(=O)c2cccc(N3CCCC3=O)c2)c1 was read as Cycloheximide cs 43.9*, NS1 function inh -5.6%, Shiga toxin inh 74.7*, AmpC no deterg -4.5% and AmpC inh detg -3.2%.
For O=C(NC1CCCCC1)C1COc2ccccc2O1 (stereo not drawn) the results were AmpC no deterg -5.9% and AmpC inh detg inconclusive.
Screening COc1ccc(-c2oc3ccccc3c2C(=O)OCc2ccc([N+](=O)[O-])cc2)cc1 returned Cycloheximide cs 0.9, NS1 function inh 5.1%, Shiga toxin inh -4.2, AmpC no deterg -47.2% and AmpC inh detg inconclusive.
For N#Cc1cc2c([nH]c1=S)CCCC2 the results were Cycloheximide cs 32.8*, NS1 function inh 9.3%, Shiga toxin inh 50.5*, AmpC no deterg -14.4% and AmpC inh detg inconclusive.
Cc1ccc(NC(=O)COC(=O)C(NS(=O)(=O)c2ccc(Cl)cc2)C(C)O)cc1C (stereo not drawn) was read as Cycloheximide cs 3.4, NS1 function inh -5.8%, Shiga toxin inh 1.8, AmpC no deterg 80.5% and AmpC inh detg 0.4%.
For Fc1cccc(CSc2nc3ncccc3[nH]2)c1 the results were Cycloheximide cs 51.3*, NS1 function inh 5.7%, Shiga toxin inh 94.4*, AmpC no deterg -15.6% and AmpC inh detg -0.9%.
For Cc1ccc(NC(=O)C2CCCN(C(=O)c3ccc(Cl)cc3)C2)c(C)c1 (stereo not drawn) the results were Cycloheximide cs 15.2, Shiga toxin inh 25.2, AmpC no deterg 53.0% and AmpC inh detg 1.1%.
Screening CC1(c2cccc(Br)c2)NC(=O)N(CC(=O)c2ccc3c(c2)OCCO3)C1=O (stereo not drawn) returned AmpC no deterg -24.1%.
COc1ccc(NC(=S)NC(=O)c2ccccc2Cl)cc1 was read as Cycloheximide cs 38.2*, Shiga toxin inh 96.3*, AmpC no deterg 10.1% and AmpC inh detg -2.8%.
`Cc1ccc(C(=O)COC(=O)c2cc(=O)[nH]c3ccccc23)cc1C` gave Cycloheximide cs 24.1*, NS1 function inh 4.0%, Shiga toxin inh 150.2*, AmpC no deterg -13.6% and AmpC inh detg -1.8%.
`O=C1NC(=O)N(Cc2ccco2)C(=O)/C1=C/C=C/c1ccco1` gave Cycloheximide cs -0.1, NS1 function inh 14.3%, Shiga toxin inh -3.8, AmpC no deterg 12.6µM* and AmpC inh detg -10.1%.
For COc1ccc(-c2oc3ccccc3c2C(=O)OCc2ccccc2)cc1 the results were Cycloheximide cs 31.0*, NS1 function inh 15.3%, Shiga toxin inh 33.7*, AmpC no deterg -20.8% and AmpC inh detg -6.4%.
`O=C(O)c1ccc(S(=O)(=O)N[C@H](Cc2ccccc2)C(=O)O)cc1` gave Cycloheximide cs -7.0 and Shiga toxin inh -5.5.
For c1ccc(Cn2c(-c3cncs3)nc3ccccc32)cc1 the results were Cycloheximide cs 60.4*, NS1 function inh -121.4%, Shiga toxin inh 46.6, AmpC no deterg -2.6% and AmpC inh detg -14.3%.
Cc1ccc(O)c(NC(=S)NC(=O)c2ccccc2Cl)c1 was read as Cycloheximide cs 17.5*, NS1 function inh -3.7%, Shiga toxin inh 45.7, AmpC no deterg -39.2% and AmpC inh detg 2.4%.
Screening O=C(COc1ccccc1)Nc1nnc(S(=O)(=O)N2CCCCCC2)s1 returned Cycloheximide cs 1.9, NS1 function inh -9.5%, Shiga toxin inh -10.8, AmpC no deterg -29.2% and AmpC inh detg inconclusive.
Cc1ccc(NC(=O)Cn2c(=O)n(-c3ccccc3)c(=O)c3ccc(C(=O)NCc4ccc5c(c4)OCO5)cc32)cc1 was read as AmpC inh detg 4.2%.
CN1C2CCC1C(COC(=O)c1ccccc1)C(O)C2 (stereo not drawn) was read as Cycloheximide cs -2.8, NS1 function inh 3.1%, Shiga toxin inh 5.2, AmpC no deterg -20.0% and AmpC inh detg inconclusive.
Screening CCN=C1NN=C(c2cc(C)n(Cc3ccco3)c2C)CS1 returned Cycloheximide cs 86.6*, NS1 function inh -7.5%, Shiga toxin inh 138.4*, AmpC no deterg -10.2% and AmpC inh detg inconclusive.
For Cc1cc(C)c(S(=O)(=O)NCCn2ccc3ccccc32)c(C)c1 the results were Cycloheximide cs 5.1, NS1 function inh -38.4%, Shiga toxin inh 14.3, AmpC no deterg 39.8µM* and AmpC inh detg inconclusive.
For COc1ccc(C(=O)N2CCCC(Nc3ccc(F)cc3)C2)cc1F (stereo not drawn) the results were Cycloheximide cs -1.9, NS1 function inh -8.3%, Shiga toxin inh -7.5, AmpC no deterg 14.1% and AmpC inh detg inconclusive.
`COC(=O)CSc1nc2ncccc2[nH]1` gave Cycloheximide cs -1.1, NS1 function inh 5.5%, Shiga toxin inh -1.4, AmpC no deterg -2.8% and AmpC inh detg -7.2%.
`Fc1cccc(CSc2nc3ncc(Cl)cc3[nH]2)c1` gave Cycloheximide cs 19.9*, NS1 function inh 2.7%, Shiga toxin inh 30.3, AmpC no deterg -37.5% and AmpC inh detg -8.4%.
Screening CCc1ccc(OC(C)C(=O)N2CCC(c3nc4ccccc4s3)CC2)cc1 (stereo not drawn) returned AmpC inh detg 5.6%.
Screening CN1OC(COC(=O)c2ccccc2)CC1c1ccccc1 (stereo not drawn) returned Cycloheximide cs 40.8*, NS1 function inh -9.0%, Shiga toxin inh 94.1*, AmpC no deterg -2.5% and AmpC inh detg -21.7%.
For COc1ccc(CCNC(=O)CNC(=O)Cn2ccc3ccccc3c2=O)cc1OC the results were Cycloheximide cs -3.6, NS1 function inh 0.4%, Shiga toxin inh -3.2, AmpC no deterg 13.2% and AmpC inh detg 0.6%.
CC1(C)C(=O)Nc2ccccc2N1C(=O)COC(=O)c1cccnc1Cl was read as AmpC no deterg -24.1%.
`CS(=O)(=O)N1CCN(c2ccc(NC(=O)c3ccc([N+](=O)[O-])o3)cc2)CC1` gave Cycloheximide cs 30.2*, Shiga toxin inh 52.9*, AmpC no deterg -27.7% and AmpC inh detg -0.6%.
Cc1ccc(C(=O)NCC(=O)OCC(=O)NC2CCS(=O)(=O)C2)cc1C (stereo not drawn) was read as Cycloheximide cs -0.3, NS1 function inh 5.7%, Shiga toxin inh -1.7, AmpC no deterg -12.1% and AmpC inh detg inconclusive.
`O=C1NC(=O)N(CCc2ccc(F)cc2)C(=O)/C1=C\C=C\c1ccccc1` gave Cycloheximide cs 20.8*, Shiga toxin inh 26.6, AmpC no deterg 3.55µM* and AmpC inh detg -2.0%.
Screening COCCn1c(C)cc(C2=NNC(=NC(C)(C)C)SC2)c1C returned Cycloheximide cs 10.0, NS1 function inh 10.4%, Shiga toxin inh 4.4, AmpC no deterg 64.8% and AmpC inh detg 1.7%.
Screening c1ccc2cc(C3N4CCCN34)ccc2c1 (stereo not drawn) returned Cycloheximide cs 23.6*, Shiga toxin inh 24.3, AmpC no deterg -15.8% and AmpC inh detg 2.3%.
For COc1ccc(-c2nsc(NC(=O)COc3ccc(C)c(C)c3)n2)cc1 the results were AmpC inh detg 0.3%.
`O=C(CN1C(=O)COc2ccccc2C1=O)c1ccc2c(c1)OCCO2` gave Cycloheximide cs 27.6*, NS1 function inh 1.5%, Shiga toxin inh 29.1, AmpC no deterg -21.7% and AmpC inh detg inconclusive.
Screening O=C(COC(=O)c1ccco1)Nc1ccccc1 returned Cycloheximide cs 8.4, NS1 function inh -7.0%, Shiga toxin inh 16.3, AmpC no deterg -13.0% and AmpC inh detg inconclusive.
